In PubChem BioAssay (Tox21) one finds Potency and activation data, which are given here for 39 compounds.

Several values for one entry are separate records, joined by “and”; a condition that tells them apart may be missing. Identical values can stand only once. Records with an inconclusive call do not appear. Entries that show only a call come without a potency. The source holds several records for some structures; these can differ, active in one and inactive in another. Activity calls are given as the source filed them. Unless noted, calls come from the whole dose curve.
Potency is the fitted concentration of half-maximal effect.

Estrogen receptor (Homo sapiens), sequence (P03372 whole entry, looked up): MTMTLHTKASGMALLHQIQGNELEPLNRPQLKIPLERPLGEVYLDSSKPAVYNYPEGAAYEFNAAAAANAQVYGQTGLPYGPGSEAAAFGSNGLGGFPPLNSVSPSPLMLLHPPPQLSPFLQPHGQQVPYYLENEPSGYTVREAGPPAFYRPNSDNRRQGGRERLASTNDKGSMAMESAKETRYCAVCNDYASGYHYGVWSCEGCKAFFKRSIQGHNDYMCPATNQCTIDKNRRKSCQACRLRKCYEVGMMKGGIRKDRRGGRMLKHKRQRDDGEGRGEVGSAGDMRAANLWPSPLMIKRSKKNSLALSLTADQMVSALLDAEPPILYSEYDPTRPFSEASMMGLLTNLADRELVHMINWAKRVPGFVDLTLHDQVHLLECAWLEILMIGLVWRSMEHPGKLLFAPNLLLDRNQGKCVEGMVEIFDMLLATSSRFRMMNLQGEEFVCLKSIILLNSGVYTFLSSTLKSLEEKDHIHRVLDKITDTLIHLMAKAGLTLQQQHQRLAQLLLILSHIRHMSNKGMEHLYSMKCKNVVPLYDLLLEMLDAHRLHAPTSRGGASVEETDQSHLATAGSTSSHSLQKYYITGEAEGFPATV

System in one test: not listed separately
The test is described as follows: qHTS assay to identify small molecule antagonists of the thyroid receptor (TR) signaling pathway (AID 743065; active = well fitted inhibition curve with a large enough effect in the repeat runs; note: nearly all actives have a fitted effect of over 55% in size). The conditions noted are these: GH3.TRE-Luc, T3-stimulated luciferase inhibition, 23.5 h; series mostly up to 70.3 µM. In a few lines: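 GH3.TRE-Luc rat pituitary cells (two TREs driving luciferase) were dosed with compound, then stimulated with 1 nM T3 (final) for 23.5 h at 37 C. ONE-Glo luminescence was the read-out, with CellTiter-Fluor fluorescence as the cytotoxicity counter-screen.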
(In general: qHTS replaces the single test concentration by a dilution series.)
For the compound `O=C(Cl)OCCOCCOC(=O)Cl`, the Potency entry was “inactive”. On to `Nc1cccc2ccccc12`, for which the Potency result is “inactive”. Regarding `c1ccc2c(c1)-c1cccc3cccc-2c13`, the Potency result is “inactive”.

On to `CCC1(CCC(C)C)C(=O)NC(=O)NC1=O`, for which the Potency result is “inactive”. `Clc1ccc(Cl)c(Cl)c1`: the Potency result was “inactive”.

`[Cl-].[Cl-].[Hg+2]`: the Potency was 841 nM (active) and 1.21 µM (active) and 193 nM (active).

On to `O=C1c2ccccc2C(=O)N1SC(Cl)(Cl)Cl`, for which the Potency is 2.4 µM (active) and 1.54 µM (active).

For `CCCCNC(=O)OCC#CI`, the Potency is 9.64 µM (active) and 4.86 µM (active). As for `O=C(O)C(Cl)(Cl)Br`, the Potency entry is “inactive”. As to `CCC1CCC(=O)O1` (stereo not drawn), the Potency result is “inactive”.

For the compound `C[CH2][Hg][S]c1ccccc1C(=O)O`, the Potency was 335 nM (active) and 243 nM (active). Still for that read-out and setting: the figure for `CCCCCCCCn1sccc1=O` is 4.87 µM (active) and 3.6 µM (active); for `CC1(C)[C@H](C(=O)O[C@H](C#N)c2cccc(Oc3ccccc3)c2)[C@@H]1C=C(Br)Br` it is “inactive”. On the same count and under the same terms, the same measure for `CCCCCCCCP(=O)(O)O`: “inactive”; for `C=CCc1ccc(OC(=O)Cc2ccccc2)c(OC)c1`: “inactive”; for `O=C1CC[C@@]2(O)[C@H]3Cc4ccc(O)c5c4[C@@]2(CCN3CC2CC2)[C@H]1O5`: “inactive”. With `O=C(O)COc1cc(Cl)c(Cl)cc1Cl`, the Potency was 54.5 µM (active). With `CCCN(CCOc1c(Cl)cc(Cl)cc1Cl)C(=O)n1ccnc1`, the Potency was 27.9 µM (active) and 61.1 µM (active).

On to `O=[N+]([O-])/C=C/c1ccccc1`, for which the Potency is 12.4 µM (active) and 7.7 µM (active). Same read-out and setting: the figure for `CC(C)(C)CC(C)(C)c1ccc(O)cc1` is 26.6 µM (active) and 21.7 µM (active). `Nc1ccccc1C(=O)OCCc1ccccc1`: the Potency result was “inactive”.

Consider `CC(C)CCCCCCCOC(=O)c1ccccc1C(=O)OCCCCCCCC(C)C`, for which the Potency result was “inactive”. For the compound `O=C(O)CCCOc1ccc(Cl)cc1Cl`, the Potency entry was “inactive”. For the compound `COC1=CC(=O)O[C@@H](/C=C/c2ccc3c(c2)OCO3)C1`, the Potency is 0.0585 µM (active). On to `CC(C)(C)OOC(C)(C)CCC(C)(C)OOC(C)(C)C`, for which the Potency entry was “inactive”. Still for that read-out and setting: the figure for `C[C@@H]1C[C@@H]([C@H](O)CC2CC(=O)NC(=O)C2)C(=O)[C@@H](C)C1` is 66.8 nM (active) and 60.8 nM (active).

The subject of another test is thyroid hormone receptor (rat, GH3 cells). The test is described as follows: qHTS assay to identify small molecule agonists of the thyroid receptor (TR) signaling pathway (AID 743066). The conditions noted are these: GH3.TRE-Luc cells, TR agonist luciferase, 24 h; series mostly up to 83.9 µM.
Take `O=C(Cl)OCCOCCOC(=O)Cl`: the Potency is 27.3 µM (active). For `Nc1cccc2ccccc12`, the Potency entry is “inactive”.

Turning to `c1ccc2c(c1)-c1cccc3cccc-2c13`, the Potency result is “inactive”. For `CCC1(CCC(C)C)C(=O)NC(=O)NC1=O`, the Potency result was “inactive”. For the compound `O=C1NC(=O)C(=O)C(=O)N1`, the Potency result was “inactive”. Turning to `Clc1ccc(Cl)c(Cl)c1`, the Potency entry is “inactive and 30.6 µM (active)”. In the case of `CN1CC[C@]23c4c5ccc(O)c4O[C@H]2[C@@H](O)C=C[C@H]3[C@H]1C5`, the Potency entry was “inactive”. With `COc1ccc(C(=O)c2c(C)n(CCN3CCOCC3)c3ccccc23)cc1`, the Potency result is “inactive”. On the same count and under the same terms, the same measure for `O=C(O)c1cc(I)cc(I)c1I`: “inactive”; for `CCCCNC(=O)OCC#CI`: “inactive”. With `CCC1(C2=NCCN2)Cc2ccccc2O1` (stereo not drawn), the Potency entry was “inactive”. `O=C(O)C(Cl)(Cl)Br`: the Potency entry was “inactive”.

Consider `CCC1CCC(=O)O1` (stereo not drawn), for which the Potency entry is “inactive”. Same read-out and setting: the same measure for `CC1(C)[C@H](C(=O)O[C@H](C#N)c2cccc(Oc3ccccc3)c2)[C@@H]1C=C(Br)Br`: “inactive”.

Consider `CCCCCCCCCCCCN=C(N)N`, for which the activation is -1.59% [at 3.63 µM] (inactive). `CCCCCCCCP(=O)(O)O`: the Potency result is “inactive”.

On to `CN1C[C@H](C(=O)N[C@]2(C)O[C@@]3(O)[C@@H]4CCCN4C(=O)[C@H](Cc4ccccc4)N3C2=O)C=C2c3cccc4[nH]cc(c34)C[C@H]21`, for which the Potency result is “inactive”. `CNC(=O)Oc1cccc(N=CN(C)C)c1`: the Potency result was “inactive”. Regarding `O=C(O)C(O)C(O)C(=O)O` (stereo not drawn), the Potency entry is “inactive”.

Consider `C=CCc1ccc(OC(=O)Cc2ccccc2)c(OC)c1`, for which the Potency result is “inactive”. Still for that read-out and setting: the same measure for `Cc1ncc(C[n+]2csc(CCO)c2C)c(N)n1`: “inactive”; for `O=C1CC[C@@]2(O)[C@H]3Cc4ccc(O)c5c4[C@@]2(CCN3CC2CC2)[C@H]1O5`: “inactive”; for `C[C@]12CC[C@H]3[C@@H](CCC4=CC(=O)CC[C@@H]43)[C@@H]1CC[C@@H]2OC(=O)CCc1ccccc1`: “inactive”. For the compound `O=C(O)COc1cc(Cl)c(Cl)cc1Cl`, the Potency entry is “inactive”. In the case of `CCCN(CCOc1c(Cl)cc(Cl)cc1Cl)C(=O)n1ccnc1`, the Potency result is “inactive”.

For the compound `CN(C)C(=O)Nc1cccc(OC(=O)NC(C)(C)C)c1`, the Potency entry was “inactive”. In the case of `O=[N+]([O-])/C=C/c1ccccc1`, the Potency entry is “inactive”. Regarding `Nc1ccccc1C(=O)OCCc1ccccc1`, the Potency result is “inactive”. With `O=C(O)CCCOc1ccc(Cl)cc1Cl`, the Potency result is “inactive”.

With `COC1=CC(=O)O[C@@H](/C=C/c2ccc3c(c2)OCO3)C1`, the Potency entry was “inactive”. As for `CC(C)(C)OOC(C)(C)CCC(C)(C)OOC(C)(C)C`, the Potency result is “inactive”. Same read-out and setting: the entry for `CC(C)[C@@H](C(=O)O[C@@H](C#N)c1cccc(Oc2ccccc2)c1)c1ccc(Cl)cc1` is “inactive”; for `C[C@@H]1C[C@@H]([C@H](O)CC2CC(=O)NC(=O)C2)C(=O)[C@@H](C)C1` it is “inactive”.

The next test deals with Estrogen receptor (Homo sapiens) (UniProt P03372). As to the kind of experiment: qHTS assay to identify small molecule antagonists of the estrogen receptor alpha (ER-alpha) signaling pathway (AID 743069; active = well fitted curve in the direction sought with a large enough effect in the signal ratio in the repeat runs, not every such curve was filed as active; the % refers to the signal ratio). The conditions noted are these: HEK293 ER-alpha-UAS-bla, beta-lactamase ratio, antagonist mode; series mostly up to 69.4 µM. In a few lines:
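Reporter cells (ER-alpha-bla, HEK293 background) are conditioned overnight in stripped-serum medium (2% charcoal-stripped FBS). Compound and 17beta-estradiol exposure runs 18 hr at 37C, 5% CO2.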
`O=C1NC(=O)C(=O)C(=O)N1`: the Potency entry was “inactive”.

Consider `O=C(O)c1cc(I)cc(I)c1I`, for which the Potency entry was “inactive”.

For the compound `CN1C[C@H](C(=O)N[C@]2(C)O[C@@]3(O)[C@@H]4CCCN4C(=O)[C@H](Cc4ccccc4)N3C2=O)C=C2c3cccc4[nH]cc(c34)C[C@H]21`, the Potency is 61.9 µM [cytotoxic] (active) and inactive. For `O=C(O)C(O)C(O)C(=O)O` (stereo not drawn), the Potency result is “inactive”.
